Reference: PubChem BioAssay (NCI)
This is part of a sample that, as a whole, favours compounds with a hit. Of some 79,000 tested, about 15% had one in any assay. The source made the active and inactive calls. Rule as the data show it: active = growth inhibition above about 70%; inactive = the rest.

Tests used:
[1] = NCI Yeast Anticancer Drug Screen. Data for the rad52 strain (AID 147);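 also: 0% = growth of vehicle-treated control cultures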; conditions: S. cerevisiae rad52 mutant growth inhibition, hits give high values
Procedure, shortened: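 Vehicle-treated cultures served as the reference for growth inhibition of compound-exposed yeast bearing a DNA repair mutation.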

[2] = NCI Yeast Anticancer Drug Screen. Data for the wt1 strain (AID 149);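 also: 0% = growth of vehicle-treated wt1 cultures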; conditions: S. cerevisiae wt1 strain (SPY 50644) growth inhibition, hits give high values
Procedure, shortened: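 Using yeast strain wt1, compound-induced growth inhibition was determined against vehicle-treated cultures.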

[3] = NCI Yeast Anticancer Drug Screen. Data for the rad50EPP+ strain (AID 151);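 also: 0% = growth of vehicle-treated control cultures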; conditions: S. cerevisiae rad50 mutant strain, hits give high values
Procedure, shortened: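 In this screen, rad50EPP+ yeast were exposed to compounds. Growth inhibition was scored against vehicle-treated controls.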

[4] = NCI Yeast Anticancer Drug Screen. Data for the mgt1 strain (AID 153); conditions: S. cerevisiae mgt1 mutant growth inhibition, hits give high values
Procedure, shortened: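 mgt1 strain exposed; growth vs vehicle control recorded as inhibition.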

[5] = NCI Yeast Anticancer Drug Screen. Data for the rad50 strain (AID 155);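 also: 0% = growth of vehicle-only cultures of the same strain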; conditions: S. cerevisiae rad50 strain growth inhibition, hits give high values
Procedure, shortened: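 Relative growth inhibition (compound vs vehicle) was measured in yeast with a defined repair-gene alteration.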

[6] = NCI Yeast Anticancer Drug Screen. Data for the mec2-1 strain (AID 157); conditions: S. cerevisiae mec2-1 strain, hits give high values
Procedure, shortened: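 Vehicle-treated cultures served as reference for growth inhibition of compound-exposed mec2-1 yeast.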

[7] = NCI Yeast Anticancer Drug Screen. Data for the rad14 strain (AID 159);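 also: 0% = growth of vehicle-treated control cultures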; conditions: S. cerevisiae rad14 strain growth inhibition, hits give high values
Procedure, shortened: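 Screen for anticancer potential: a yeast strain altered in DNA damage repair is grown with compound, and reduced growth is quantified against vehicle controls.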

[8] = NCI Yeast Anticancer Drug Screen. Data for the sgs1 mgt1 strain (AID 161);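 also: 0% = growth of cultures given vehicle only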; conditions: S. cerevisiae sgs1 mgt1 strain, hits give high values
Procedure, shortened: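 Genetically altered yeast, compound exposure, growth inhibition relative to vehicle.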

[9] = NCI Yeast Anticancer Drug Screen. Data for the CLN2oe strain (AID 163);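 also: 0% = growth of vehicle-only control cultures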; conditions: S. cerevisiae CLN2oe strain, hits give high values
Procedure, shortened: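 Inhibition relative to vehicle-treated yeast is reported. Cells: strain with genetic alteration in cell-cycle control, grown with compound.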

[10] = NCI Yeast Anticancer Drug Screen. Data for the cln2 rad14 strain (AID 165);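 also: 0% = growth equal to vehicle treated cultures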; conditions: S. cerevisiae cln2 rad14 strain, hits give high values
Procedure, shortened: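 Each compound was tested on cln2 rad14 yeast. Inhibition of growth was calculated against vehicle-exposed controls.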

[11] = NCI Yeast Anticancer Drug Screen. Data for the bub3 strain (AID 167); conditions: S. cerevisiae bub3 mutant strain, hits give high values
Procedure, shortened: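 Screening used yeast with an engineered genetic alteration affecting cell cycle control. Compound-exposed cultures were compared with vehicle cultures, and reduced growth was taken as inhibition.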

[12] = NCI Yeast Anticancer Drug Screen. Data for the wt2 strain (AID 169);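 also: 0% = growth of vehicle-treated yeast cultures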; conditions: S. cerevisiae wt2 strain growth inhibition, hits give high values
Procedure, shortened: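 Inhibition of yeast growth was determined after compound treatment, normalised to controls receiving only vehicle.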

[13] = NCI Yeast Anticancer Drug Screen. Data for the mlh1 strain (AID 171);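 also: 0% = growth of vehicle-treated control cultures of the same strain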; conditions: S. cerevisiae mlh1 strain growth inhibition, hits give high values
Procedure, shortened: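 Vehicle-normalised growth inhibition of a repair- or checkpoint-altered yeast strain following compound treatment.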

[14] = NCI Yeast Anticancer Drug Screen. Data for the sgs1 strain (AID 173);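 also: 0% = growth of vehicle-only control cultures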; conditions: S. cerevisiae sgs1 mutant, hits give high values
Procedure, shortened: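 Screen format: yeast with repair or checkpoint alterations, compound exposure, growth read relative to vehicle.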

[15] = NCI Yeast Anticancer Drug Screen. Data for the mlh1 rad18 strain (AID 175); conditions: S. cerevisiae mlh1 rad18 strain growth inhibition, hits give high values
Procedure, shortened: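 Vehicle-treated cultures served as the reference for growth inhibition in a yeast strain carrying DNA damage repair alterations exposed to each compound.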

[16] = NCI Yeast Anticancer Drug Screen. Data for the rad18 strain (AID 177); conditions: S. cerevisiae rad18 mutant growth inhibition, hits give high values
Procedure, shortened: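 Test articles were incubated with altered yeast defective in DNA damage repair. Results are given as inhibition of growth versus vehicle.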

[17] = at 5.0 µM (retest, dose inferred, filed as 0.5)
[18] = at 50.0 µM (retest, dose inferred, filed as 5.0)

Measured: growth inhibition

CC(C)(C)[Si](C)(C)OCC1CCC(n2cnc3c(NC(=O)c4ccccc4)ncnc32)O1 (stereo not drawn)
inactive: [1]; at 1.2 µM -2% | [1]; at 3.7 µM -3% | [1]; at 11.0 µM -2% | [1]; at 33.0 µM -1% | [1]; at 100.0 µM -2% | [2]; at 1.2 µM 0% | [2]; at 3.7 µM 0% | [2]; at 11.0 µM 0% | [2]; at 33.0 µM 4% | [2]; at 100.0 µM -2% | [3]; at 1.2 µM -3% | [3]; at 3.7 µM -2% | [3]; at 11.0 µM 1% | [3]; at 33.0 µM 5% | [3]; at 100.0 µM 5% | [4]; at 1.2 µM -3% | [4]; at 3.7 µM -6% | [4]; at 11.0 µM 0% | [4]; at 33.0 µM 0% | [4]; at 100.0 µM -2% | [5]; at 1.2 µM 1% | [5]; at 3.7 µM -49% | [5]; [17] 0% | [5]; at 11.0 µM -28% | [5]; at 33.0 µM 2% | [5]; [18] 31% | [5]; at 100.0 µM 1% | [6]; at 1.2 µM -3% | [6]; at 3.7 µM 0% | [6]; [17] -2% | [6]; at 11.0 µM -1% | [6]; at 33.0 µM 0% | [6]; [18] 49% | [6]; at 100.0 µM 0% | [7]; at 1.2 µM -1% | [7]; at 3.7 µM -2% | [7]; at 11.0 µM 3% | [7]; at 33.0 µM 3% | [7]; at 100.0 µM 2% | [8]; [17] -1% | [8]; [18] 6% | [8]; at 50.0 µM 27.2% | [9]; at 1.2 µM -2% | [9]; at 3.7 µM 0% | [9]; at 11.0 µM 5% | [9]; at 33.0 µM -1% | [9]; at 100.0 µM -4% | [10]; [17] -4% | [10]; [18] 30% | [10]; at 50.0 µM 42.2% | [11]; at 1.2 µM 2% | [11]; at 3.7 µM 0% | [11]; [17] -2% | [11]; at 11.0 µM 1% | [11]; at 33.0 µM -2% | [11]; [18] 30% | [11]; at 50.0 µM 23.1% | [11]; at 100.0 µM -4% | [12]; at 1.2 µM -1% | [12]; at 3.7 µM 7% | [12]; at 11.0 µM -2% | [12]; at 33.0 µM 5% | [12]; at 100.0 µM -1% | [13]; at 1.2 µM 0% | [13]; at 3.7 µM -3% | [13]; at 11.0 µM -1% | [13]; at 33.0 µM -1% | [13]; at 100.0 µM -1% | [14]; at 1.2 µM -2% | [14]; at 3.7 µM -2% | [14]; at 11.0 µM 0% | [14]; at 33.0 µM 1% | [14]; at 100.0 µM 0% | [15]; [17] -5% | [15]; [18] 47% | [16]; at 1.2 µM -3% | [16]; at 3.7 µM 2% | [16]; at 11.0 µM -1% | [16]; at 33.0 µM 1% | [16]; at 100.0 µM -1%
active: [5]; at 50.0 µM 87.5% | [6]; at 50.0 µM 90% | [15]; at 50.0 µM 80.9%
